The results in this text go back to PubChem BioAssay (NCI).

This is part of a sample that, as a whole, favours compounds with a hit. Of some 79,000 tested, about 15% had one in any assay. Unmarked numbers belong to inactive results. Activity calls are given as the source filed them. Cut-off read from the data, not from the text of the source: active = growth inhibition above about 70%; inactive = the rest.

A short description of test [1]: NCI Yeast Anticancer Drug Screen. Data for the rad50 strain (AID 155).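 Note: 0% = growth of vehicle-only cultures of the same strain.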 Conditions: S. cerevisiae rad50 strain growth inhibition; at 50.0 µM; hits give high values. Put shortly: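 Compounds were tested on a yeast strain with an engineered DNA damage repair alteration; the reported value is growth inhibition normalised to vehicle treatment.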
Test [2] in a line: NCI Yeast Anticancer Drug Screen. Data for the mec2-1 strain (AID 157). Conditions: S. cerevisiae mec2-1 strain, at 50.0 µM, hits give high values. In a few lines:
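Yeast mec2-1 mutant treated with compound. Readout: growth inhibition vs vehicle controls.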

Test [3] is described as follows: NCI Yeast Anticancer Drug Screen. Data for the sgs1 mgt1 strain (AID 161).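 Note: 0% = growth of cultures given vehicle only.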 Conditions: S. cerevisiae sgs1 mgt1 strain, at 50.0 µM, hits give high values. Put shortly:
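Genetically altered yeast, compound exposure, growth inhibition relative to vehicle.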

Test [4] in a line: NCI Yeast Anticancer Drug Screen. Data for the cln2 rad14 strain (AID 165).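 Note: 0% = growth equal to vehicle treated cultures.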 Conditions: S. cerevisiae cln2 rad14 strain, at 50.0 µM, hits give high values. In a few lines:
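cln2 rad14 yeast strain; compound exposure; growth inhibition read vs vehicle controls.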

Test [5] is described as follows: NCI Yeast Anticancer Drug Screen. Data for the bub3 strain (AID 167). The following applies: S. cerevisiae bub3 mutant strain, at 50.0 µM, hits give high values. In a few lines: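 Growth of a checkpoint-deficient yeast mutant is measured after compound exposure. Values represent inhibition relative to vehicle.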
Test [6] is described as follows: NCI Yeast Anticancer Drug Screen. Data for the mlh1 rad18 strain (AID 175). Conditions: S. cerevisiae mlh1 rad18 strain growth inhibition; at 50.0 µM; hits give high values. Put shortly: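 Yeast w/ defined DNA-repair lesions; compound exposure; growth vs vehicle controls → % inhibition.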

Consider `CNC1NC(=O)c2ccccc2N1Cc1ccc(F)cc1` (stereo not given), for which the growth inhibition in test [1] is 5.7%; in test [2], 4.5%; in test [3] it was -23.1%; in test [4], -19.6%; in test [5], -12.1%; in test [6], -4.25%.
As for `CC(C)(C)N(OC(=O)c1ccccc1)C(=O)c1ccccc1`, the growth inhibition in test [1] was 3.25%; in test [2] it was 4.35%; in test [3], 0.4%; in test [4], 5.45%; in test [5], 0.6%; in test [6], 14.4%.
Take `C=CCSc1nc2c(=O)[nH]cnc2n1C1OC(CO)C(O)C1O` (stereo not given): the growth inhibition in test [1] was -7.35%; in test [2], 4%; in test [3], -3.1%; in test [4], -0.35%; in test [5], -8.1%; in test [6], -12.7%.
In the case of `CCC(C)Sc1nc2ccc(NC(=O)/C=C/C(=O)O)cc2s1` (stereo not given), the growth inhibition in test [1] is 31.5%; in test [2], 10%; in test [3] it was 11.7%; in test [4], 15.7%; in test [5], 13.5%; in test [6], 16.1%.
With `C=C(C(=O)NC1CCCCC1)c1ccccc1`, the growth inhibition in test [1] was -9.2%; in test [2], -22.4%; in test [3] it was -8.2%; in test [4], -12.4%; in test [5], 8.25%; in test [6], 0%.
Take `NS(=O)(=O)c1cc2c(cc1Cl)NC(Cc1ccccc1)NS2(=O)=O` (stereo not given): the growth inhibition in test [1] was -20.7%; in test [2], -4.55%; in test [3], -9.45%; in test [4] it was -7.2%; in test [5], 0.2%; in test [6] it was 18.4%.
With `CCCCOC(=O)/C(CC(=O)C=C(C)C)=N\NS(=O)(=O)c1ccc(C)cc1`, the growth inhibition in test [1] is 1.75%; in test [2] it was -14.1%; in test [3], -10.5%; in test [4] it was 5.3%; in test [5] it was -8.5%; in test [6] it was -5.75%.
In the case of `c1ncncn1`, the growth inhibition in test [1] is 7.5%; in test [2] it was 5.95%; in test [3] it was 10.1%; in test [4] it was 3.05%; in test [5] it was 5.25%; in test [6], -7.85%.
For `CC(C)Cc1ccc(C(C)CC2=CCC(CN(C)C)C2=O)cc1` (stereo not given), the growth inhibition in test [1] is 79.2% (active); in test [2], 91.5% (active); in test [3], 90.2% (active); in test [4], 84.4% (active); in test [5], 88.7% (active); in test [6], 89.3% (active).
Regarding `C=CCSCC1Nc2cc(Cl)c(S(N)(=O)=O)cc2S(=O)(=O)N1C` (stereo not given), the growth inhibition in test [1] was 22.8%; in test [2], 12.8%; in test [3] it was 8.05%; in test [4] it was 20.1%; in test [5], -3.75%; in test [6], 2.25%.
Take `O=C1C2=C(Nc3ccccc3N2)OC1c1ccccc1Cl` (stereo not given): the growth inhibition in test [1] was -0.95%; in test [2], -11.7%; in test [3] it was -22.1%; in test [4] it was 6.7%; in test [5], -21.8%; in test [6], 4%.
Regarding `O=C1c2ccccc2-c2ccc(N3C(=O)C=CC3=O)cc21`, the growth inhibition in test [1] was 98.6% (active); in test [2] it was 98.6% (active); in test [3], 98.8% (active); in test [4], 56.2%; in test [5], 92.4% (active); in test [6], 92.2% (active).
As to `O=c1[nH]c2ccc([N+](=O)[O-])cc2nc1/C=C(\O)c1ccccc1`, the growth inhibition was -9.85% in test [1]; 14.3% in test [2]; -24.4% in test [3]; -31.1% in test [4]; 3.75% in test [5]; -46.5% in test [6].
Regarding `Cc1nc2ccccc2c(=O)n1NC(=S)Nc1ccccc1`, the growth inhibition in test [1] was -40.9%; in test [2], -57.1%; in test [3], -41.5%; in test [4], 7.85%; in test [5], -32.4%; in test [6] it was -59.5%.
Take `O=c1c2ccccc2sc2nc(CCl)nn12`: the growth inhibition was 6.2% in test [1]; 4.25% in test [2]; 8.2% in test [3]; 16.8% in test [4]; 2.05% in test [5]; 47.2% in test [6].
Regarding `CCCCc1c2c(nc3c1CCc1cc4c(nc1-3)-c1nc3c(c(CCCC)c1CC4)CCC/C3=C\c1ccccc1)/C(=C/c1ccccc1)CCC2`, the growth inhibition in test [1] is 16.6%; in test [2] it was 3.2%; in test [3], -0.25%; in test [4], 5.4%; in test [5], 5.05%; in test [6] it was 2.8%.
On to `CC12O[C@H](c3ccccc3)[C@H](c3ccccc3)N1C(=O)C1(C(=O)OCc3ccccc3)CC12` (stereo not given in full), for which the growth inhibition is 11.3% in test [1]; -7.35% in test [2]; 6.4% in test [3]; 2.15% in test [4]; -7.05% in test [5]; -3.45% in test [6].
Consider `COc1ccc(/C=N\S(=O)(=O)c2ccc(OC)cc2)cc1`, for which the growth inhibition in test [1] was 16.3%; in test [2], 13.7%; in test [3] it was 15.1%; in test [4], 8.8%; in test [5], 2.2%; in test [6] it was 0.5%.
On to `CC1=NN(c2ccccc2)C(=O)/C1=C\c1ccc([N+](=O)[O-])cc1`, for which the growth inhibition in test [1] is 25.9%; in test [2] it was 29.1%; in test [3], 28.4%; in test [4] it was 18.9%; in test [5] it was 18.4%; in test [6], 19.5%.
As to `O=c1[nH]c(-c2cccnc2)nnc1-c1ccc(Cl)cc1`, the growth inhibition was 17.1% in test [1]; 2.4% in test [2]; 10.4% in test [3]; 28.4% in test [4]; 27.9% in test [5]; 4.2% in test [6].
